Values joined by “and” are separate entries in the source; they are usually repeats but may differ in a detail not shown here. Equal values may be shown once. Records with an inconclusive call do not appear. The source holds several records for some structures; these can differ, active in one and inactive in another. Active and inactive are the calls of the source. Calls follow the shape of the dose curve; as a rule, active = well fitted curve in the direction sought with a large enough effect in the repeat runs; inconclusive = weak or mixed curves; inactive = no such curve, though single readings can be large; an effect the other way counts as inactive or inconclusive.
What was measured:
[1] = A CellTox Green Cytotoxicity Assay to monitor cytotoxicity in HEK293 cells - 40 hour (AID 1224871); also: nearly all actives have a fitted effect of over 45% in size; also: potency is read from the fitted curve at half-maximal effect
Summary of the method: (§1)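 Fluorescence from a DNA-binding dye excluded by viable cells was measured repeatedly in the same HEK293 wells (600 cells/well) during continuous compound exposure at 37 C. Each assay gives one read point: 0, 8, 16, 24, 32 or 40 h.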

[2] = qHTS RealTime-Glo MT Cell Viability Assay in HEK293 cells - 16 hour (AID 1224872); also: nearly all actives have a fitted effect of over 50% in size; also: potency is read from the fitted curve at half-maximal effect
Summary of the method: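 Viability tracked continuously by luminescence as live cells reduce a prosubstrate for NanoLuc; HEK293 cells preincubated 5 h, compound-treated at 37 C, and read at 0, 8, 16, 24, 32 and 40 h.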

[3] = qHTS RealTime-Glo MT Cell Viability Assay in HepG2 cells - 8 hour (AID 1224873); also: nearly all actives have a fitted effect of over 55% in size
Summary of the method: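 HepG2 cells (600/well) mixed with RealTime-Glo MT reagent, settled 5 h at 37 C/5% CO2 before compound addition. Nonlytic NanoLuc luminescence from viable-cell prosubstrate reduction read repeatedly during 40 h treatment at 37 C.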

[4] = qHTS RealTime-Glo MT Cell Viability Assay in HEK293 cells - 40 hour (AID 1224874); conditions: RealTime-Glo luminescence; max response: stronger effect = lower value; also: nearly all actives have a fitted effect of over 50% in size; also: potency is read from the fitted curve at half-maximal effect
Summary of the method: (§2)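 Luminescence, which tracks viable cell number through reduction of the prosubstrate to a NanoLuc substrate, was read over continuous 37 C culture. Cells (600/well) were premixed with reagent and rested 5 h before 23 nL of compound in DMSO was pinned.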

[5] = A CellTox Green Cytotoxicity Assay to monitor cytotoxicity in HEK293 cells - 24 hour (AID 1224875); also: series mostly up to about 77 µM; nearly all actives have a fitted effect of over 45% in size
Summary of the method: as §1

[6] = A CellTox Green Cytotoxicity Assay to monitor cytotoxicity in HepG2 cells - 16 hour (AID 1224876); also: nearly all actives have a fitted effect of over 45% in size; also: potency is read from the fitted curve at half-maximal effect
Summary of the method: (§3)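 Real-time cytotoxicity: fluorescence of a cell-impermeant cyanine dye binding DNA of dead HepG2 cells, measured repeatedly (0–40 h) during compound exposure at 37 C. Cells seeded 600/well with reagent, dosed after 5 h.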

[7] = qHTS RealTime-Glo MT Cell Viability Assay in HepG2 cells - 32 hour (AID 1224877); also: nearly all actives have a fitted effect of over 55% in size
Summary of the method: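 Viability was tracked continuously by NanoLuc luminescence from prosubstrate reduced by living HepG2 cells, at successive time points over 40 h of compound exposure. Cells with reagent were preincubated 5 h at 37 °C before compound addition.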

[8] = A CellTox Green Cytotoxicity Assay to monitor cytotoxicity in HepG2 cells - 40 hour (AID 1224879); also: nearly all actives have a fitted effect of over 40% in size; also: potency is read from the fitted curve at half-maximal effect
Summary of the method: as §3

[9] = qHTS RealTime-Glo MT Cell Viability Assay in HEK293 cells - 0 hour (AID 1224880); also: top concentration of the series differs between compounds; nearly all actives have a fitted effect of over 45% in size
Summary of the method: as §2

[10] = A CellTox Green Cytotoxicity Assay to monitor cytotoxicity in HepG2 cells - 24 hour (AID 1224878); also: nearly all actives have a fitted effect of over 45% in size
Summary of the method: as §3
% is scaled to controls: 0 for no effect and ±100 for the full control effect.

CC1=CC(=O)CC(C)(C)C1
25.3 µM (active) and inactive: Potency [1] | Potency [8]
inactive: Potency [2] | Potency [3] | max response [4] 9.76% | Potency [5] | Potency [6] | Potency [7] | Potency [9]

CCOC(=O)c1ccc(O)cc1
inactive: Potency [1] | Potency [2] | Potency [3] | max response [4] -23.5% and -3.47% | Potency [5] | Potency [6] | Potency [7] | Potency [8] | Potency [9]

CO[Si](CCCNCCN)(OC)OC
inactive: Potency [1] | Potency [2] | Potency [3] | max response [4] 4.43% and -18.7% | Potency [5] | Potency [7] | Potency [9]
inactive and 49 µM (active): Potency [6]

O=c1n(CCCN2CCN(c3cccc(Cl)c3)CC2)nc2ccccn12
inactive: Potency [1] | Potency [3] | Potency [5] | Potency [6] | Potency [7] | Potency [8] | Potency [9]
active: Potency [2] 12.3 µM and 9.52 µM | Potency [4] 13.8 µM and 9.52 µM

CCCCCCC(=O)O
inactive: Potency [1] | Potency [2] | Potency [3] | max response [4] 0.822% and 2.88% | Potency [5] | Potency [6] | Potency [7] | Potency [8] | Potency [9]

OC1CCCCC1
inactive: Potency [1] | Potency [2] | Potency [3] | max response [4] 6.11% and 1.84% | Potency [5] | Potency [6] | Potency [7] | Potency [10] | Potency [9]

O=C1O[C@H]([C@H](O)CO)C(O)=C1O
inactive: Potency [1] | Potency [2] | Potency [3] | max response [4] 0.913% and 0.152% | Potency [5] | Potency [6] | Potency [7] | Potency [9]

COc1c(Cl)ccc(Cl)c1C(=O)O
inactive: Potency [1] | Potency [2] | Potency [3] | max response [4] 2.72% and -3.19% | Potency [5] | Potency [6] | Potency [7] | Potency [8] | Potency [9]

CC(C)(C)NC[C@H](O)COc1nsnc1N1CCOCC1
inactive and 3.38 µM (active): Potency [1]
inactive: Potency [2] | Potency [3] | max response [4] -0.31% and -1.2% | Potency [5] | Potency [6] | Potency [7] | Potency [8] | Potency [9]

CC/C(C)=N/O
inactive: Potency [1] | Potency [2] | Potency [3] | max response [4] 0.953% and 3.11% | Potency [5] | Potency [6] | Potency [7] | Potency [9]

N[C@@H](Cc1cc(I)c(Oc2ccc(O)c(I)c2)c(I)c1)C(=O)O
inactive: Potency [1] | Potency [2] | max response [4] -20.1% and -17.6% | Potency [5] | Potency [6] | Potency [7] | Potency [10]

Oc1ccc(Cc2ccccc2O)cc1
active: Potency [2] 15.5 µM | Potency [4] 14 µM and 17.4 µM
inactive: Potency [1] | Potency [3] | Potency [5] | Potency [6] | Potency [7] | Potency [10] | Potency [9]

Brc1ccc(Oc2ccc(Br)cc2)cc1
inactive: Potency [1] | Potency [2] | Potency [3] | max response [4] -1.97% and -5.7% | Potency [5] | Potency [6] | Potency [7] | Potency [9]

COCN(COC)c1nc(N(COC)COC)nc(N(COC)COC)n1
inactive: Potency [1] | Potency [2] | Potency [3] | max response [4] -2.02% and -0.0674% | Potency [5] | Potency [6] | Potency [7] | Potency [8] | Potency [9]

OCC(CO)(CO)CO
inactive: Potency [1] | Potency [2] | Potency [3] | max response [4] 2.43% and 2.9% | Potency [5] | Potency [6] | Potency [7] | Potency [8] | Potency [9]

NC(=O)NC(N)=O
inactive: Potency [1] | Potency [2] | Potency [3] | max response [4] 1.11% and 4.69% | Potency [5] | Potency [6] | Potency [7] | Potency [9]

OCCOCCOCCOCCOCCO
inactive: Potency [1] | Potency [2] | Potency [3] | max response [4] 2.45% and 0.674% | Potency [5] | Potency [6] | Potency [7] | Potency [10] | Potency [9]

CS(=O)(=O)c1ccc(Cl)cc1
inactive and 38.9 µM (active): Potency [6]
inactive: Potency [1] | Potency [2] | Potency [3] | max response [4] -0.177% and 6.75% | Potency [5] | Potency [7] | Potency [9]

CCCN(CCC)C(=O)SCC
inactive: Potency [1] | Potency [2] | Potency [3] | max response [4] 1.3% and 0.597% | Potency [5] | Potency [6] | Potency [7] | Potency [10] | Potency [9]

Nc1cccc(N)n1
inactive: Potency [1] | Potency [2] | Potency [3] | max response [4] 0.328% and -0.427% | Potency [5] | Potency [6] | Potency [7] | Potency [9]

Cc1ncc(CO)c(CO)c1O
inactive: Potency [1] | Potency [2] | Potency [3] | max response [4] 6.27% and -1.31% and 5.41% | Potency [5] | Potency [6] | Potency [7] | Potency [8] | Potency [9]

O=[N+]([O-])c1ccccc1C(F)(F)F
inactive: Potency [1] | Potency [2] | Potency [3] | max response [4] 3.79% and 8.48% | Potency [5] | Potency [6] | Potency [7] | Potency [8] | Potency [9]

Reference: PubChem BioAssay (Tox21)
